Compound activity deposited in PubChem by National Center for Advancing Translational Sciences (NCATS).
Sampled rows, rich in hits. Any-hit rate of the full collection: about 8%.
KB-V1 cytotox: kills drug-selected multidrug resistant KB-V1 cells | KB-V1 MDR cells viability, CellTiter-Glo, 72 h | Potency, µM (top dose mostly 46.1 µM), actives largely listed as cytotoxic | hit rate 3.4% among 400,000 | AID 1347076; further: nearly all actives have a fitted effect of over 60% in size
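Potencies derive from concentration-effect curves fitted to normalized luminescence (CellTiter-Glo) of KB-V1 cells treated for 72 h at 37 degrees C in phenol-red-free DMEM containing 10% FBS.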
HT1080NT lethal: kills 2HG-producing HT-1080-NT fibrosarcoma cells. Potency, µM (titrated, usually from 46.1 µM), most hits filed as cytotoxic. HT-1080-NT fibrosarcoma viability, CellTiter-Glo ATP luminescence, 48 h. hit rate 1.6% among 360,000;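 further: NT is the 2HG producing partner of a matched IDH1 knockdown line; nearly all actives have a fitted effect of over 55% in size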
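HT-1080-NT; 750 cells/well; 5% FBS RPMI; 48 h compound, 37 degrees C; CellTiter-Glo luminescence; curve fitting and curve-class assignment.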
SW480 rerep: DNA re-replication induction in SW480 cells; SW480 DNA re-replication, Hoechst DNA content imaging, 48 h; Potency, µM (doses to about 46.1 µM), usual class: activators; hit rate 1.8% among 340,000; further: nearly all actives have a fitted effect of over 55% in size
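Compounds, transferred as 23 nL by pin tool, were incubated with cells for 48 hr; DNA content per nucleus was then quantified by Hoechst staining and fluorescence plate imaging.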
HT1080 IDH1KD tx: toxicity to HT-1080 IDH1 knockdown cells (counter line). AID 686971. Potency, µM (highest dose often 46.1 µM), hits mostly cytotoxic. hit rate 2% among 360,000. HT-1080 IDH1 knockdown viability, ATP luminescence, 48 h
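HT-1080-IDH1KD cells (IDH1 knocked down), 750/well in RPMI with 5% FBS, treated with compound 48 h at 37 degrees C. Viability by CellTiter-Glo luminescence, normalised to DMSO and no-cell wells; concentration-response curves classed.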
KB-3-1 tox: kills parental KB-3-1 adenocarcinoma cells. KB-3-1 viability, CellTiter-Glo ATP luminescence, 72 h. Potency, µM (top dose mostly 46.1 µM), hits mostly cytotoxic. hit rate 1.4% among 400,000; further: nearly all actives have a fitted effect of over 60% in size
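Cells are dispensed, compounds pinned in, plates held at 37 °C for 72 h, then CellTiter-Glo is added and luminescence read after 10 minutes. Cell line: parental KB-3-1 in phenol-red-free DMEM, 10% FBS.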
MCF10A rereplic: induces DNA re-replication in MCF 10a normal breast cells; AID 624296; MCF 10A DNA re-replication, Hoechst nuclear intensity, 48 h; Potency, µM (doses to about 46.1 µM), actives largely listed as activators; hit rate 2.9% among 350,000; further: nearly all actives have a fitted effect of over 50% in size
Each line names hits and unclear results; the compound was inactive in the other large screens. The call rests on the fitted dose curve; in most records, active means well fitted curve in the direction sought with a large enough effect; inconclusive means small, poorly fitted or top-dose-only effect, or another doubt; inactive means no such curve, though single readings can be large; an effect the other way counts as inactive or inconclusive.

O=Cc1cn(Cc2ccccc2F)c2ccccc12	SW480 rerep inconclusive
CCOC(=O)C/C(C)=N/NC(=O)COc1ccccc1C	MCF10A rereplic inconclusive
O=S(=O)(c1ccc2c(c1)OCCO2)N1CCC(c2nc3ccc(Cl)cc3[nH]2)CC1	KB-V1 cytotox 2.9µM, HT1080NT lethal 11µM, HT1080 IDH1KD tx 14µM, MCF10A rereplic inconclusive
C[C@@H]1O[C@@H](O[C@@H]2C=C3CCC4C(CC[C@]5(C)[C@@H](c6ccc(=O)oc6)CC[C@]45O)[C@@]3(C)CC2)[C@H](O)[C@H](O)[C@H]1O (stereo partly specified)	KB-V1 cytotox inconclusive, HT1080NT lethal 0.0073µM, SW480 rerep inconclusive, HT1080 IDH1KD tx 0.0092µM, KB-3-1 tox 0.01µM, MCF10A rereplic inconclusive
S=C=S	none (no result: KB-V1 cytotox, HT1080NT lethal, HT1080 IDH1KD tx, KB-3-1 tox)
COc1ccc(CN2C(=O)NC(=O)/C(=C\c3ccco3)C2=O)cc1	none
CCOc1ccc(N(CC)S(=O)(=O)c2ccc3c(c2)oc(=O)n3C)cc1	KB-V1 cytotox inconclusive, KB-3-1 tox inconclusive, MCF10A rereplic inconclusive
CN(C)c1ccc(/C=C2/C(=O)NC(=O)N(Cc3ccco3)C2=O)cc1	none
Cn1c(=O)oc2cc(S(=O)(=O)N3CCCc4ccccc43)ccc21	HT1080NT lethal 6.5µM, SW480 rerep inconclusive, HT1080 IDH1KD tx 8.2µM, KB-3-1 tox inconclusive, MCF10A rereplic 2.6µM
Cc1ccc(NC(=O)COC(=O)/C=C/c2ccco2)cc1S(=O)(=O)N(C)C	SW480 rerep inconclusive
COc1cc(/C=C(/C)[N+](=O)[O-])ccc1OCc1ccccc1Cl	KB-V1 cytotox inconclusive, HT1080NT lethal 8.2µM, SW480 rerep 3.3µM, HT1080 IDH1KD tx 5.8µM, KB-3-1 tox inconclusive, MCF10A rereplic 3.7µM
COc1ccc(CN2CCN(Cc3ccccc3)CC2)c(OC)c1	KB-V1 cytotox 23.1µM, MCF10A rereplic inconclusive
COc1cc(OC)cc(C(=O)Nc2ccc(Br)cc2C(=O)c2ccccc2)c1	none
CCCCCn1c(=O)c(C(=O)Nc2nc3ccccc3[nH]2)c(O)c2ccccc21	KB-V1 cytotox inconclusive, KB-3-1 tox inconclusive, MCF10A rereplic inconclusive
CN(C)C(=O)Oc1ccc(OCc2n(C)c3ccccc3[n+]2C)cc1	SW480 rerep 16µM, KB-3-1 tox inconclusive
Cc1cc(C)c(Cn2c(C(=O)O)c(C=O)c3ccccc32)c(C)c1	KB-V1 cytotox inconclusive, SW480 rerep inconclusive, MCF10A rereplic 6.51µM
COc1cccc(C(C(=O)NCc2ccco2)N(Cc2ccco2)C(=O)Cn2nnc3ccccc32)c1 (stereo unspecified)	MCF10A rereplic inconclusive
CCOc1cccc(CNCCc2c(C)[nH]c3ccc(OC(F)(F)F)cc23)c1O	KB-V1 cytotox 23µM, HT1080NT lethal inconclusive, SW480 rerep inconclusive, HT1080 IDH1KD tx 18µM, MCF10A rereplic inconclusive
C=CCN1CCc2cccc3c2[C@H]1Cc1ccc(O)c(O)c1-3	KB-V1 cytotox inconclusive, HT1080NT lethal inconclusive, SW480 rerep inconclusive, HT1080 IDH1KD tx inconclusive
C/C1=C\[C@@H](C)C/C=C/[C@H]2[C@@H]3O[C@]3(C)[C@@H](C)[C@H]3[C@H](Cc4c[nH]c5ccccc45)NC(=O)[C@]32C(=O)/C=C/C(=O)[C@@H]1O	SW480 rerep 1.2µM, HT1080 IDH1KD tx inconclusive, MCF10A rereplic 0.73µM
O=C1NC(=O)N(Cc2ccccc2)C(=O)/C1=C/C=C/c1ccco1	HT1080NT lethal inconclusive, SW480 rerep 18µM, HT1080 IDH1KD tx inconclusive, KB-3-1 tox 15µM, MCF10A rereplic 4.1µM
CCCCOP(=O)(c1ccc(N(C)C)cc1)C(Nc1ccccc1)c1ccccc1 (stereo unspecified)	KB-V1 cytotox 3.7µM, SW480 rerep inconclusive, KB-3-1 tox inconclusive, MCF10A rereplic 21µM
CCOP(=O)(OCC)C(NC(=O)c1ccccc1)=C(Cl)Cl	SW480 rerep inconclusive
C/C=C(\C)C(=O)N[C@@H](c1ccccc1)[C@@H](O)C(=O)O[C@H]1C[C@@]2(O)[C@@H](OC(=O)c3ccccc3)C3[C@](C)(C(=O)[C@H](OC(C)=O)C(=C1C)C2(C)C)[C@@H](O)C[C@H]1OC[C@@]31OC(C)=O (stereo partly specified)	HT1080NT lethal inconclusive, SW480 rerep 1.16µM, HT1080 IDH1KD tx inconclusive, KB-3-1 tox inconclusive, MCF10A rereplic 0.291µM
NC(N)=N/N=C/c1cn(-c2ccccc2)nc1-c1cccs1	KB-V1 cytotox inconclusive, MCF10A rereplic 7.31µM
